This passage reports growth results from PubChem BioAssay (NCI).

Molecules are shown by their SMILES. Compounds without any hit were thinned out: in the full panel of roughly 83,000, 20% have a hit.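 Single-dose data. Exposure time 48 hours. Values below 10 considered active.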 Unmarked numbers belong to inactive results. The source made the active and inactive calls.

Among the test systems are DU-145 prostate; K-562 leukemia; MALME-3M melanoma; MDA-MB-231 breast; RXF 393 renal; SF-268 CNS; SF-295 CNS; SF-539 CNS; UACC-257 melanoma; M14 melanoma; HCT-15 colon; HT29 colon; SNB-75 CNS; SNB-19 CNS; U251 CNS; PC-3 prostate; SK-MEL-5 melanoma; UACC-62 melanoma; LOX IMVI melanoma; SK-MEL-28 melanoma.
What all share (assay): NCI-60 one-dose screen, 48 h (100 = growth as untreated, 0 = no growth, -100 = all killed)
Common to all, as to conditions: 10 µM unless noted

As for `CN(C)Cc1ccc(NC(=O)c2cncc(C#Cc3cnc(N)c4ncccc34)c2)cc1F`, the growth in the assay with DU-145 prostate was 86.8%; with K-562 leukemia, -4.46% (active); in the assay with MALME-3M melanoma, 65.6%; in the assay with MDA-MB-231 breast, -73.1% (active); in the assay with RXF 393 renal, 40.1%; with SF-268 CNS it was 94%. For the same compound, the growth in the assay on SF-295 CNS is 95.9%; in the assay on SF-539 CNS it was 95.4%; with UACC-257 melanoma, 88.7%; with M14 melanoma, -84.5% (active); in the assay with HCT-15 colon, -55.7% (active); in the assay with HT29 colon, 3.71% (active). The growth was 123% in the assay on SNB-75 CNS; 87.2% in the assay with SNB-19 CNS; 74.8% in the assay on U251 CNS; 75.2% with PC-3 prostate; 77.3% in the assay with SK-MEL-5 melanoma; 94.2% in the assay with UACC-62 melanoma. The growth in the assay with LOX IMVI melanoma was -65% (active); in the assay with SK-MEL-28 melanoma, -48.2% (active).
Consider `CC(C)NC1CCC(Nc2ccnc3cc(Cl)ccc23)CC1` (stereo not given), for which the growth in the assay on DU-145 prostate was 111%; in the assay on K-562 leukemia, 56.3%; in the assay on MALME-3M melanoma, 85.4%; in the assay on MDA-MB-231 breast, 76.5%; in the assay on RXF 393 renal, 49.2%; in the assay on SF-268 CNS it was 99.6%. Also, the growth was 96.6% in the assay with SF-295 CNS; 97.5% with SF-539 CNS; 88.6% in the assay with UACC-257 melanoma; 93.2% with M14 melanoma; 99.1% in the assay with HCT-15 colon; 77.5% in the assay with HT29 colon. Besides, the growth in the assay with SNB-75 CNS is 83.7%; in the assay with SNB-19 CNS, 109%; in the assay with U251 CNS it was 87.7%; in the assay on PC-3 prostate it was 78.6%; in the assay on SK-MEL-5 melanoma, 90.8%; in the assay on UACC-62 melanoma, 97.3%. The growth with LOX IMVI melanoma is 86.6%; with SK-MEL-28 melanoma, 101%.
`S=C(Nc1ccc(-c2nc(N3CCOCC3)c3cccn3n2)cc1)Nc1cccnc1`: the growth with DU-145 prostate was 18.6%; in the assay on K-562 leukemia, 26.2%; with MALME-3M melanoma it was 24.7%; with MDA-MB-231 breast it was 41.3%; with RXF 393 renal, 17.9%; in the assay with SF-268 CNS it was 53.1%. The growth with SF-295 CNS was 25.6%; with SF-539 CNS, 10%; in the assay on UACC-257 melanoma, 50.9%; with M14 melanoma, 32.1%; with HCT-15 colon, 18.4%; with HT29 colon it was 22.8%. The growth with SNB-75 CNS was 36.5%; with SNB-19 CNS it was 32.2%; in the assay on U251 CNS, 31.7%; in the assay with PC-3 prostate it was 16.4%; in the assay with SK-MEL-5 melanoma, 58.2%; in the assay on UACC-62 melanoma it was 25.4%. Further, the figures for the growth in the assay with LOX IMVI melanoma and with SK-MEL-28 melanoma were 30.8% and 45.9%, respectively.
`Cc1cccc(N2CCN(CC(O)COc3ccc(Cl)cc3)CC2)c1` (stereo not given): the growth was 115% with DU-145 prostate; 82.9% with K-562 leukemia; 146% in the assay on MALME-3M melanoma; 94.5% with MDA-MB-231 breast; 107% with RXF 393 renal; 105% in the assay on SF-268 CNS. Also, the growth was 82.3% with SF-295 CNS; 101% with SF-539 CNS; 108% in the assay on UACC-257 melanoma; 95.9% in the assay with M14 melanoma; 97.4% with HCT-15 colon; 114% with HT29 colon. The growth was 104% with SNB-75 CNS; 98.3% with SNB-19 CNS; 95.7% in the assay with U251 CNS; 91.9% with PC-3 prostate; 97.4% in the assay on SK-MEL-5 melanoma; 96.4% in the assay with UACC-62 melanoma. Also, the growth in the assay on LOX IMVI melanoma was 97.6%; with SK-MEL-28 melanoma, 117%.
With `c1cc2[nH]ncc2cc1-c1nc2ccc3[nH]ncc3c2c2c1CCCC2`, the growth was 23.3% with DU-145 prostate; 15.3% with K-562 leukemia; 12.1% in the assay with MALME-3M melanoma; 31.1% in the assay with MDA-MB-231 breast; -15.8% (active) with RXF 393 renal; 25.1% with SF-268 CNS. The growth was 19.4% in the assay on SF-295 CNS; -7.82% (active) in the assay on SF-539 CNS; 20.2% in the assay on UACC-257 melanoma; 2.16% (active) in the assay on M14 melanoma; 7.1% (active) in the assay with HCT-15 colon; 4.84% (active) in the assay on HT29 colon. The growth was -3.31% (active) in the assay with SNB-75 CNS; 24.3% in the assay on SNB-19 CNS; 15.7% in the assay with U251 CNS; 23.1% in the assay on PC-3 prostate; -56.1% (active) in the assay on SK-MEL-5 melanoma; 1.74% (active) in the assay on UACC-62 melanoma. Further, the growth is 16.2% with LOX IMVI melanoma and -0.43% (active) in the assay with SK-MEL-28 melanoma.
As to `CCOc1nc(-c2ccccc2)cc2c(O)c(C(=O)NN)[nH]c(=O)c12`, the growth is 120% in the assay with DU-145 prostate; 134% in the assay with K-562 leukemia; 112% in the assay with MALME-3M melanoma; 99.3% with MDA-MB-231 breast; 108% in the assay on RXF 393 renal; 86.2% in the assay with SF-268 CNS. Besides, the growth in the assay with SF-295 CNS was 107%; in the assay with SF-539 CNS it was 96.9%; in the assay on UACC-257 melanoma, 103%; with M14 melanoma, 98.8%; in the assay on HCT-15 colon, 106%; with HT29 colon it was 114%. The growth was 86.4% with SNB-75 CNS; 106% in the assay with SNB-19 CNS; 106% in the assay on U251 CNS; 83% with PC-3 prostate; 105% in the assay with SK-MEL-5 melanoma; 106% in the assay with UACC-62 melanoma. For the same compound, the growth is 101% in the assay with LOX IMVI melanoma and 99.8% in the assay with SK-MEL-28 melanoma.
For `O=C1NC(=O)c2c1c1c3ccccc3ccc1c1[nH]c3ccc(Br)cc3c21`, the growth in the assay with DU-145 prostate is 22.5%; in the assay with K-562 leukemia, 13.3%; in the assay on MALME-3M melanoma, -10.7% (active); with MDA-MB-231 breast, 27.5%; in the assay on RXF 393 renal, 11.6%; in the assay with SF-268 CNS, 14%. Besides, the growth in the assay with SF-295 CNS was 24.3%; with SF-539 CNS, 23.1%; with UACC-257 melanoma it was 51.9%; in the assay with M14 melanoma, 15.5%; in the assay with HCT-15 colon, 13.4%; in the assay with HT29 colon it was 26.4%. Moreover, the growth in the assay with SNB-75 CNS was 22.8%; in the assay on SNB-19 CNS, 23.8%; in the assay with U251 CNS, 20.7%; in the assay on PC-3 prostate, 3.55% (active); in the assay with SK-MEL-5 melanoma, -82.5% (active); in the assay on UACC-62 melanoma, 29.9%. Further, the growth is 22.8% in the assay with LOX IMVI melanoma and 44.4% in the assay on SK-MEL-28 melanoma.
